Screens: PubChem BioAssay, National Center for Advancing Translational Sciences (NCATS)
Compounds with a hit are over-represented: about 6.9% of the library has one in this group of screens.
Giardia killer – kills Giardia lamblia; activity change, % at 7.66 µM, hits read low; Giardia lamblia trophozoite viability; AID 540267; actives 0.15% (n = 340,000); in the data active = activity change below about -80%; inconclusive = between about -30% and that limit;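 also: parasites exposed to compound for two days anaerobically before the ATP read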
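Giardia trophozoites, 100 cells per well, were exposed to compounds for 48 hrs at 37 deg C under anaerobic conditions; viability was then read as ATP content by bioluminescence after 15-30 min at room temperature.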
SW480 rerep – DNA re-replication induction in SW480 cells; AID 624297; SW480 DNA re-replication, Hoechst DNA content imaging, 48 h; actives 1.8% (n = 340,000); Potency, µM (top dose mostly 46.1 µM), actives largely listed as activators; also: nearly all actives have a fitted effect of over 55% in size
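Image-based read-out: total Hoechst fluorescence of nuclei (405 nm excitation, 500-530 nm emission), with hits raising the fraction of high-intensity nuclei. SW480 colon cells incubated 48 hr with compounds at 37 C.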
S-ASM inh – blocks human secretory acid sphingomyelinase. placental ASM, HMU-PC fluorogenic substrate, 60 min. Potency, µM (top dose mostly 57.5 µM), actives largely listed as inhibitors. actives 0.006% (n = 340,000). P17405. AID 504937
Target sequence (P17405 47-631 limits assumed): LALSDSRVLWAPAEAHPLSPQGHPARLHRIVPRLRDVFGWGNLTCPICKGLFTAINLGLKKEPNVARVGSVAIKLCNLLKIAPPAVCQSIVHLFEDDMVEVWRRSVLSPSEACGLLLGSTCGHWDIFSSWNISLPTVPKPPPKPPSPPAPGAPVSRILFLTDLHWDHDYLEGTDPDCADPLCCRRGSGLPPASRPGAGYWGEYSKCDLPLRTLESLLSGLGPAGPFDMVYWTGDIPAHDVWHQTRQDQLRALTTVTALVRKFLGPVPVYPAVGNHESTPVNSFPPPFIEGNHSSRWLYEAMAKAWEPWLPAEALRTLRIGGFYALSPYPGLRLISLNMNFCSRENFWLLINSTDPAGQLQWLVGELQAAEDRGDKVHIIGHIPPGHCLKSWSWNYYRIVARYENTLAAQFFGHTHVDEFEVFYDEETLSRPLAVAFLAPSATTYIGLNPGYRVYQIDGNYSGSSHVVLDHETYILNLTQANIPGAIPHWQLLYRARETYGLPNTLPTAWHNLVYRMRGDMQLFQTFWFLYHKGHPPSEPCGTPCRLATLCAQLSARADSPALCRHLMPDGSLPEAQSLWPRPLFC
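Fluorogenic HMU-PC substrate (9 uM final) is turned over by placental ASM in 60 min at 37 C after a 10 min compound preincubation. Reaction ended by alkaline stop (pH 10), with fluorescence read at 386/447 nm.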
KB-3-1 tox – kills parental KB-3-1 adenocarcinoma cells; KB-3-1 viability, CellTiter-Glo ATP luminescence, 72 h; Potency, µM (highest dose often 46.1 µM), hits mostly cytotoxic; actives 1.4% (n = 400,000); AID 1347075; also: nearly all actives have a fitted effect of over 60% in size
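Screening of KB-3-1 cells (DMEM, 10% FBS, phenol-red free) ran from lowest to highest compound concentration; after 72 h at 37 °C viability was read luminescently and curves fitted.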
KB-V1 cytotox – kills drug-selected multidrug resistant KB-V1 cells; KB-V1 MDR cells viability, CellTiter-Glo, 72 h; Potency, µM (series often up to 46.1 µM), most hits filed as cytotoxic; actives 3.4% (n = 400,000); also: nearly all actives have a fitted effect of over 60% in size
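qHTS viability screen in drug-selected KB-V1 MDR cells: 72 h compound treatment at 37 degrees C, ATP luminescence end point.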
MCF10A rereplic – induces DNA re-replication in MCF 10a normal breast cells. actives 2.9% (n = 350,000). AID 624296. MCF 10A DNA re-replication, Hoechst nuclear intensity, 48 h. Potency, µM (top dose mostly 46.1 µM), actives largely listed as activators; also: nearly all actives have a fitted effect of over 50% in size
Numbers stand for hits; - = inactive; ? = inconclusive; . = no result shown; [ ] = another dose, or the depositor's remark. Unless noted, calls follow the shape of the dose curve; as a rule, active = well fitted curve in the direction sought with a large enough effect; inconclusive = small, poorly fitted or top-dose-only effect, or another doubt; inactive = no such curve, though single readings can be large; an effect the other way counts as inactive or inconclusive.

SMILES	Giardia killer	SW480 rerep	S-ASM inh	KB-3-1 tox	KB-V1 cytotox	MCF10A rereplic
Cc1cc(NC(=O)CCCC(=O)N(c2ccccc2)C(C(=O)NC2CCCCC2)c2cccs2)no1 (centres undefined)	-	-	-	-	2.1µM	-
O=C(Cc1cccc(NC(=O)C2CCN(S(=O)(=O)c3cccc([N+](=O)[O-])c3)CC2)c1)Nc1cccc(C(=O)N2CCCCC2)c1	-	-	-	-	-	?
CCCCCC(=O)NNC(=O)c1c(O)c2ccccc2n(CC)c1=O	-	?	-	?	23.1µM	?
COc1ccc([C@H]2CC(=O)C=C(c3ccc4[nH]ccc4c3)C2)cc1OC	-	-[9.22 µM]	-	-	-	-
CCCN1C(=O)c2ccccc2NC1c1ccc(Cl)c(Cl)c1 (centres undefined)	-	-	-	?	-	-
CC(=O)N1c2ccc(S(=O)(=O)N3CCCC(C(=O)Nc4ccc(F)cc4)C3)cc2CC1C (centres undefined)	-	-	-	-	-	-
CCOC(=O)c1cc(NC(=O)C2CCCO2)cc(C(=O)OCC)c1 (centres undefined)	-	-	-	-	13µM	-
Cc1cc(C)c(NC(=O)c2cc(S(=O)(=O)N3CCN(c4ccccc4F)CC3)ccc2F)c(C)c1	.	.	.	-	-	.
CCOc1ccc(-c2cc(C(=O)N3CCN(c4cccc(C(F)(F)F)c4)CC3)c3ccccc3n2)cc1	.	.	.	5.8µM	?	.
CCOc1cc(/C=C/C(=O)c2ccc(C)cc2)ccc1OCC(=O)N(C)C	-	?	-	?	15µM	23µM
Cn1c(=O)c2sccc2n2c(CCCC(=O)Nc3ccc(F)c(F)c3)nnc12	.	.	.	-	-	.
CC(=O)c1cc2c(cc1NS(=O)(=O)c1ccccc1Br)OCO2	-	-	-	-	?	-
CCOC(=O)c1ccc(S(=O)(=O)Nc2ccc3cn[nH]c3c2)cc1	-	-	-	?	18.4µM	-
CCCC[C@@H]1CCCO[C@@](C(=O)NCc2ccccc2)(C(F)(F)F)C1	-	.	.	.	.	.
Cc1nc2ccn(Cc3ccccc3)c(=O)c2cc1C(=O)N1CCN(c2ccccc2)CC1	-	-	-	-	-	-
CCCCn1c(=S)[nH]c2cc(S(=O)(=O)N3CCOCC3)ccc21	-	-	-	-	-	-
CCc1ccc(C(=O)c2oc3nc(C)cc(C)c3c2N)cc1	-	16.4µM	-	-	2.59µM	7.31µM
CCOC(=O)c1c(NC(=O)CC2Nc3ccccc3NC2=O)sc(C)c1C (centres undefined)	-	?	-	-	-	?
Cc1cc2[nH]c(=O)c(=O)[nH]c2cc1S(=O)(=O)N1CCN(c2cccc(C)c2C)CC1	-	-	?	-	-	?
CCOC(=O)C1CCN(C(=O)Cn2cnc3sc(C)c(S(=O)(=O)N4CCOCC4)c3c2=O)CC1	-	-	-	-	-	-
O=C(CSc1ncn(-c2ccccc2)n1)Nc1nc2ccccc2s1	-	-	?	-	18.4µM	?
CCOC(=O)c1c(-c2ccccc2)oc2ccc(OCc3ccccc3Br)cc12	.	.	.	-	-	.
c1ccc2c(Nc3nc(-c4ccncc4)nc4ccccc34)cccc2c1	-	29.1µM	-	-	-	23.1µM
CC(C)CC(=O)NC(Nc1ccc([N+](=O)[O-])cc1)C(Cl)(Cl)Cl (centres undefined)	-	-	.	?	18.4µM	-
COc1cccc(NC(C(=O)Nc2cccc(C(C)=O)c2)c2ccccc2)c1 (centres undefined)	-	-	-	-	?	-
SMILES	Giardia killer	SW480 rerep	S-ASM inh	KB-3-1 tox	KB-V1 cytotox	MCF10A rereplic
COc1ccc(C2c3c(oc4ccccc4c3=O)C(=O)N2CC2CCCO2)cc1 (centres undefined)	-	?	-	-	?	-
COc1cc(S(=O)(=O)Nc2ccc(Br)cc2)ccc1N	-	-	-	-	-	-
COc1ccc(CNC(=O)CC(c2ccc(OC)c(OC)c2)N2Cc3ccccc3C2=O)cc1 (centres undefined)	.	.	.	-	-	.
COc1cccc(-c2csc(N3CCN(C(=S)Nc4ccccc4)CC3)n2)c1	-	-	-	-	-	-
COc1ccccc1-n1cnc2cc(NCc3ccco3)ccc21	-	1.5µM	-	0.58µM	2.6µM	2.1µM
Cc1ccccc1-n1nnnc1Sc1nnnn1-c1ccccc1	-	?	-	?	?	14.6µM
CCC(=O)N(C(=O)CC)N1CCN(c2ccncc2S(=O)(=O)N2CCCCC2)CC1	-	-	-	0.029µM	-	-
CCOC(=O)[C@]12CCCC=C1N(Cc1ccccc1)C(=O)[C@H](CC(=O)NCC13CC4CC(CC(C4)C1)C3)C2	.	.	.	18µM	21µM	.
COc1cc(C)ccc1OCCSc1nnc(-c2ccc(C)cc2)o1	.	.	.	-	-	.
